# The full list was thinned out, with the strongest signals kept by preference.
# How the values were obtained:
# Assay in all cases: glycan array binding signal (z-score within array); higher = stronger binding
# Conditions in all cases: glycan notation: IUPAC condensed, linker removed
# [1] = target: Fuc(a1-2)Gal(b1-3)[Fuc(a1-4)]GlcNAc(b1-2)Man(a1-3)[Fuc(a1-2)Gal(b1-3)[Fuc(a1-4)]GlcNAc(b1-2)Man(a1-6)]Man(b1-4)GlcNAc(b1-4)[Fuc(a1-6)]GlcNAc(b1-4)[Fuc(a1-6)]GlcNAc
# How it was run: (§1)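 The binding signal is a Z-score computed within each array. Data were drawn from 3228 arrays in the Consortium for Functional Glycomics database, restricted to those with a known protein sequence. Scores were averaged over arrays of the same protein sequence at different concentrations or buffers, and over linkers, and negative values can be taken as non-binding.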
# [2] = target: Fuc(a1-2)Gal(b1-4)GlcNAc(b1-2)Man
# How it was run: as §1
# [3] = target: Fuc(a1-2)Gal(b1-4)GlcNAc(b1-2)[Fuc(a1-2)Gal(b1-4)GlcNAc(b1-4)]Man(a1-3)[Fuc(a1-2)Gal(b1-4)GlcNAc(b1-2)Man(a1-6)]Man(b1-4)GlcNAc(b1-4)GlcNAc
# How it was run: as §1
# [4] = target: Fuc(a1-2)Gal(b1-4)[Fuc(a1-3)]GlcNAc
# How it was run: as §1
# [5] = target: Fuc(a1-2)Gal(b1-4)[Fuc(a1-3)]GlcNAc(b1-3)Gal(b1-4)[Fuc(a1-3)]GlcNAc(b1-3)Gal(b1-4)[Fuc(a1-3)]GlcNAc
# How it was run: as §1
# [6] = target: Fuc(a1-2)[Gal(a1-3)]Gal(b1-4)GlcNAc(b1-2)Man
# How it was run: as §1
# [7] = target: Fuc(a1-2)[GalNAc(a1-3)]Gal(b1-4)GlcNAc(b1-6)GalNAc
# How it was run: as §1
# [8] = target: Fuc(a1-3)[Gal(b1-4)]Glc6S
# How it was run: as §1
# [9] = target: Fuc(a1-3)[Gal(b1-4)]GlcNAc(b1-6)[Gal(b1-3)GlcNAc(b1-3)]Gal(b1-4)Glc
# How it was run: as §1
# [10] = target: Gal(a1-3)Gal(b1-3)GlcNAc
# How it was run: as §1
# [11] = target: Gal(a1-3)GalNAc
# How it was run: as §1
# [12] = target: Gal(b1-3)GlcNAc(a1-3)Gal(b1-4)GlcNAc
# How it was run: as §1
# [13] = target: Gal(b1-3)GlcNAc(b1-3)Gal(b1-4)GlcNAc(b1-2)[Gal(b1-3)GlcNAc(b1-3)Gal(b1-4)GlcNAc(b1-6)]Man(a1-6)[Gal(b1-3)GlcNAc(b1-3)Gal(b1-4)GlcNAc(b1-2)Man(a1-3)]Man(b1-4)GlcNAc(b1-4)[Fuc(a1-6)]GlcNAc
# How it was run: as §1
# [14] = target: Gal(b1-4)Glc
# How it was run: as §1
# [15] = target: Gal(b1-4)GlcNAc(a1-6)Gal(b1-4)GlcNAc
# How it was run: as §1
# [16] = target: Gal(b1-4)GlcNAc(b1-2)Man
# How it was run: as §1
# [17] = target: Gal(b1-4)GlcNAc(b1-2)[Gal(b1-4)GlcNAc(b1-4)]Man(a1-3)[Gal(b1-4)GlcNAc(b1-2)[Gal(b1-4)GlcNAc(b1-6)]Man(a1-6)]Man(b1-4)GlcNAc(b1-4)GlcNAc
# How it was run: as §1
# [18] = target: Gal(b1-4)GlcNAc(b1-3)Gal(b1-4)GlcNAc(b1-2)Man(a1-3)[Gal(b1-4)GlcNAc(b1-3)Gal(b1-4)GlcNAc(b1-2)Man(a1-6)]Man(b1-4)GlcNAc(b1-4)GlcNAc
# How it was run: as §1
# [19] = target: Gal(b1-4)GlcNAc(b1-3)Gal(b1-4)GlcNAc(b1-2)Man(a1-3)[Gal(b1-4)GlcNAc(b1-3)Gal(b1-4)GlcNAc(b1-2)Man(a1-6)]Man(b1-4)GlcNAc(b1-4)[Fuc(a1-6)]GlcNAc
# How it was run: as §1
# [20] = target: Gal(b1-4)GlcNAc(b1-3)Gal(b1-4)GlcNAc(b1-3)Gal(b1-4)GlcNAc(b1-3)Gal(b1-4)GlcNAc(b1-2)Man(a1-3)[Gal(b1-4)GlcNAc(b1-3)Gal(b1-4)GlcNAc(b1-3)Gal(b1-4)GlcNAc(b1-3)Gal(b1-4)GlcNAc(b1-2)Man(a1-6)]Man(b1-4)GlcNAc(b1-4)[Fuc(a1-6)]GlcNAc
# How it was run: as §1
# [21] = target: Gal(b1-4)GlcNAc(b1-3)Gal(b1-4)GlcNAc(b1-3)Gal(b1-4)GlcNAc(b1-3)Gal(b1-4)GlcNAc(b1-3)Gal(b1-4)GlcNAc(b1-2)Man(a1-3)[Gal(b1-4)GlcNAc(b1-3)Gal(b1-4)GlcNAc(b1-3)Gal(b1-4)GlcNAc(b1-3)Gal(b1-4)GlcNAc(b1-3)Gal(b1-4)GlcNAc(b1-2)Man(a1-6)]Man(b1-4)GlcNAc(b1-4)GlcNAc
# How it was run: as §1
# [22] = target: Gal(b1-4)GlcNAc(b1-3)Gal(b1-4)GlcNAc(b1-3)Gal(b1-4)GlcNAc(b1-3)Gal(b1-4)GlcNAc(b1-3)Gal(b1-4)GlcNAc(b1-2)[Gal(b1-4)GlcNAc(b1-3)Gal(b1-4)GlcNAc(b1-3)Gal(b1-4)GlcNAc(b1-3)Gal(b1-4)GlcNAc(b1-3)Gal(b1-4)GlcNAc(b1-6)]Man(a1-6)[Gal(b1-4)GlcNAc(b1-3)Gal(b1-4)GlcNAc(b1-3)Gal(b1-4)GlcNAc(b1-3)Gal(b1-4)GlcNAc(b1-3)Gal(b1-4)GlcNAc(b1-2)Man(a1-3)]Man(b1-4)GlcNAc(b1-4)[Fuc(a1-6)]GlcNAc
# How it was run: as §1
# [23] = target: Gal(b1-4)GlcNAc(b1-3)Gal(b1-4)GlcNAc(b1-3)Gal(b1-4)GlcNAc(b1-3)Gal(b1-4)GlcNAc(b1-3)Gal(b1-4)GlcNAc(b1-3)Gal(b1-4)GlcNAc(b1-2)Man(a1-3)[Gal(b1-4)GlcNAc(b1-3)Gal(b1-4)GlcNAc(b1-3)Gal(b1-4)GlcNAc(b1-3)Gal(b1-4)GlcNAc(b1-3)Gal(b1-4)GlcNAc(b1-3)Gal(b1-4)GlcNAc(b1-2)Man(a1-6)]Man(b1-4)GlcNAc(b1-4)GlcNAc
# How it was run: as §1
# [24] = target: Gal3S(b1-4)Glc
# How it was run: as §1
# [25] = target: GalNAc3S(b1-4)GlcNAc
# How it was run: as §1
# [26] = target: GalNAc3S(b1-4)[Fuc(a1-3)]GlcNAc
# How it was run: as §1
# [27] = target: GalNAc4S6S(b1-4)GlcNAc
# How it was run: as §1
binder,measurement,setting,value
GS13599A-bth-520-23-520 (Bacteroides thetaiotaomicron) (protein) SEDTMDRINKDHDHTTSVASRFILADVITSTAFSNASGDINTYASSYIEYEVGVDNQLYYAEVRENEPSSSSTFNNSWNGIYSSLKNARIIIDQCGEGGRDHGNDVTRGMAEVMAAYNCALIADFFGDAPCSQAALVDEKGSPVYMTPKMDTQQEIYTQIISYLDDAIANLQKEDLADVTEQDFLYAGDADKWLKFAYGLKARYTMRLINRSSNKSADYEKVLDYVSKSFTSADDQAAFDIYDSNNINPFYGFYNSRAGFGASTSLGTKLLAYNDPRANRAFFTPIVDKKRSQVAANDPSLVPAPNGSPDQSTSKYGISAFVYAKTAPTLLMSYHELMFLKAEALCRLNRDAEDALKEAVVAGLLNAENSISIAIKELGSGLNTNSSEVITETSAGKYFDDVVKAKYAANPLQETMIQKYLAMWGASGEATETYNDFRRMKGLNENFITLTNPNNSSKFPLRYPYGNSDTAANPEVKAAYGNGDYVYSEPVWWAGGSR,glycan array binding signal (z-score),[1],0.741
same,glycan array binding signal (z-score),[2],-0.841
same,glycan array binding signal (z-score),[3],2.4
same,glycan array binding signal (z-score),[4],0.206
same,glycan array binding signal (z-score),[5],-0.474
same,glycan array binding signal (z-score),[6],-0.234
same,glycan array binding signal (z-score),[7],-1.38
same,glycan array binding signal (z-score),[8],0.474
same,glycan array binding signal (z-score),[9],-0.479
same,glycan array binding signal (z-score),[10],-0.349
same,glycan array binding signal (z-score),[11],-1.08
same,glycan array binding signal (z-score),[12],0.206
same,glycan array binding signal (z-score),[13],2.93
same,glycan array binding signal (z-score),[14],-0.435
same,glycan array binding signal (z-score),[15],-1.2
same,glycan array binding signal (z-score),[16],2.44
same,glycan array binding signal (z-score),[17],-0.453
same,glycan array binding signal (z-score),[18],3.32
same,glycan array binding signal (z-score),[19],1.38
same,glycan array binding signal (z-score),[20],2.46
same,glycan array binding signal (z-score),[21],3.9
same,glycan array binding signal (z-score),[22],7.02
same,glycan array binding signal (z-score),[23],0.294
same,glycan array binding signal (z-score),[24],3.17
same,glycan array binding signal (z-score),[25],0.897
same,glycan array binding signal (z-score),[26],2.41
same,glycan array binding signal (z-score),[27],-1.28

# From the supplement of paper PMC8728848
